# Assay results as given in PubChem BioAssay AID504834 (National Center for Advancing Translational Sciences (NCATS), 2011).
# Out of some 320,000 compounds screened, about 22,000 (6.9%) were called active. Inconclusive results (about 27%) are left out. This is one part of a sample in which actives are shown more often than they occur. Values without a mark were called inactive. The call rests on the fitted dose curve; in most records, active means well fitted inhibition curve with a large enough effect; inconclusive means small, poorly fitted or top-dose-only effect, or another doubt; inactive means no such curve, though single readings can be large or run the other way.
# Test: Primary qHTS for delayed death inhibitors of the malarial parasite plastid, 96 hour incubation
# Conditions: P. falciparum luciferase reporter growth; series mostly up to 28.7 µM; activity change, negative = inhibition: at the top concentration
# Text: The goal of this screen is to discover new antimalarial compounds that act by inhibiting the development of the apicoplast in the malarial parasite Plasmodium falciparum. The biochemical processes that make this organelle essential for erythrocytic stage parasites are not well understood. However, antibiotics such as azithromycin and tetracycline, which target the apicoplast translational machinery, have a potent antimalarial effect.
# We have developed a cell-based assay that measures parasite growth based on the expression of an integrated copy of a firefly luciferase reporter. To detect small molecules that cause this "delayed death" phenotype, erythrocytes infected with the luciferase-expressing parasites were incubated with compounds for either one or two generations, corresponding to 48 and 96 hours, respectively. Compounds that inhibit parasite growth in the second generation, but not the first, should be enriched in antimalarials that target the apicoplast. Growth inhibition is detected by a decrease in luciferase activity.
# Assay Provider: David Fidock and Eric Ekland, Columbia University
# Keywords: NIH Roadmap, MLPCN, MLI, MLSMR, qHTS, NCGC, qHTS, malaria, luciferase, viability
# Four microliters of infected erythrocytes (2% hematocrit, 0.05% parasitemia final concentration) in culture medium were dispensed and the plates incubated for 96 hours at 37 C in 5% CO2. Two microliters of luciferase detection reagent was added and luminescence was detected by a ViewLux (PerkinElmer) reader.
# On the % scale 0 is the no-effect control and ±100 the full control effect; potency means the concentration at half of the fitted maximal effect.
SMILES,Potency,"activity change, negative = inhibition [%]"
CCOc1ccccc1Nc1ccc(C(=O)O)cc1[N+](=O)[O-],–,-20.7
CC(NC(=O)CSc1nc2c(cc1C#N)CN(C)CC2)c1ccccc1 (stereo not drawn),–,58.3
CC1CC(C)CN(C(=O)CCNC(=O)Cn2cnc3ccccc3c2=O)C1 (stereo not drawn),–,-3.35
Cc1ccc(-c2csc(N3CCN(c4cc5c(cc4Cl)nc(-c4ccncc4)n5CCOCCO)CC3)n2)cc1,5.86 µM (active),–
COc1ccc(C2CC(c3ccccc3)=NN2C(=O)COC(=O)COc2ccccc2)cc1 (stereo not drawn),–,23.8
CC(C)C[C@H](CO)Nc1nc(N(C)c2cccc(Cl)c2)c2ncn(C(C)C)c2n1,13.1 µM (active),–
COc1cccc(N(CC(=O)NC2CCCC2)C(=O)Cn2nnc(-c3ccc(C)cc3)n2)c1,–,13.2
O=C(Nc1ccccc1N1CCOCC1)c1csc2c1CCCC2,10.4 µM (active),–
COc1ccc(N2C(=O)C3CCCN3C2c2cccc(OC)c2)cc1 (stereo not drawn),–,7.91
CCc1nc(NCCO)c(C#N)c2c1CCCC2,–,8.09
COC(=O)c1ccccc1N=Nc1c(C)[nH][nH]c1=O,–,-0.0243
Cc1cc(C(=O)NC2CCN(Cc3ccccc3)CC2)n[nH]1,–,57.9
COc1ccc(CNC(=O)COC(=O)c2ccc(C)c(S(=O)(=O)N3CCOCC3)c2)cc1OC,–,-27.4
O=C(NCc1ccncc1)C1CCN(C(=O)c2cccc(Cl)c2)CC1,–,45.8
CCOC(=O)C1=C(CN2CCCCCC2)NC(=O)NC1c1cccc([N+](=O)[O-])c1 (stereo not drawn),–,-14.6
CC(=O)Nc1ccc(S(=O)(=O)N(C)c2nc3ccccc3nc2Cl)cc1,–,-3.33
Cc1nnc(SCC(=O)N/N=C/c2cn(-c3ccccc3)nc2-c2ccc(F)cc2)n1-c1ccccc1,–,0
Cc1cccc(NC(=O)CN2CCN(CC(=O)NCC3(N4CCCCC4)CCCCC3)CC2)c1C,–,1.42
Cc1nc(/N=C(\N)NC(=O)NC2CCCCC2)nc2ccccc12,3.29 µM (active),–
CCCCn1c(N)c(N(CCOC)C(=O)CSCC(=O)Nc2cccc(C)c2)c(=O)[nH]c1=O,–,48.9
Cc1cc(N2CCCC2)n2nc(C)c(-c3ccccc3)c2n1,–,61.6
CCOC(=O)c1ccc(NC(=S)Nc2cc(C)cc(C)n2)cc1,–,28.8
CCn1ccnc1CNC(=O)CC1C(=O)NCCN1Cc1ccc(F)cc1Cl (stereo not drawn),–,-5.79
COc1ccc(OC)c(C2C3=C(N=c4s/c(=C\c5cccc(O)c5)c(=O)n42)c2ccccc2CC3)c1 (stereo not drawn),2.08 µM (active),–
COc1ccnc2c1c(=O)n(Cc1cccc(F)c1)c(=O)n2C,–,-18.2
Cc1nn(Cc2ccccc2)c(C)c1NS(=O)(=O)c1ccccc1,10.4 µM (active),–
O=C(c1ccc(Cl)cc1)c1ccc(OCC(O)CN2CCCCC2)cc1 (stereo not drawn),2.33 µM (active),–

SMILES,Potency,"activity change, negative = inhibition [%]"
CCOC(=O)C(C)N(c1ccccc1Cl)S(C)(=O)=O (stereo not drawn),–,7.23
O=C(COC(=O)/C=C/c1cn(-c2ccccc2)nc1-c1cccnc1)Nc1ccc(Cl)cc1Cl,–,-12.5
NS(=O)(=O)c1ccc(CCNC(=O)c2nc(CS(=O)(=O)c3ccc(Cl)cc3)no2)cc1,–,22.4
CCCN1C(=O)C(Cc2nc3ccccc3c(=O)n2-c2ccccc2)c2cc(C)ccc21 (stereo not drawn),6.57 µM (active),–
CCN(CC(=O)N1CCCC1)S(=O)(=O)c1ccc(F)cc1,–,-18.8
CCc1ccccc1NC(=O)CCOc1ccccc1,–,-7.11
Cc1ccc(NC(=S)NC2CCCC2)cc1,–,60.3
COC(=O)c1c(NC(=O)C(=O)N2CCCCC2)sc2c1CC(C)(C)OC2,–,-9.87
O=C(O)c1cccc2c1C(=O)N(C1CCCC1)C2,–,5.46
Cc1nn(-c2ccccc2)c2c1C(c1ccc(F)cc1)C(C#N)=C(N)O2 (stereo not drawn),–,52.7
COc1ccc(-c2oc3ncnc(NCCCO)c3c2-c2ccc(OC)cc2)cc1,2.08 µM (active),–
Cn1nccc1C(=O)N1CCCC(C(=O)c2ccc(Oc3ccccc3)cc2)C1 (stereo not drawn),2.94 µM (active),–
Cc1cccc(-c2nc(CS(=O)CC(=O)NC(C)CCc3ccccc3)c(C)o2)c1 (stereo not drawn),–,-2.67
O=C(CSc1nc2[nH]c(=O)[nH]c(=O)c2s1)Nc1cccc(F)c1,–,1.82
O=C(NC1CCCCC1)N1CCc2[nH]c3ccccc3c2C1,8.28 µM (active),–
CC(C)[C@@H](NC(=O)OC(C)(C)C)C(=O)NCC1CCC(C(=O)N[C@@H](Cc2ccccc2)C(=O)O)CC1 (stereo partly drawn),–,-3.55
COc1ccc(C2=NN(C(=O)CCC(=O)O)C(c3cccs3)C2)cc1OC (stereo not drawn),–,23.4
CC(C)c1ccc(C2C(C(=O)c3ccco3)=C(O)C(=O)N2CC2CCCO2)cc1 (stereo not drawn),–,-16
COc1ccc2c(c1OC)C(=O)N(c1ccc(O)cc1)C2,–,39
O=C(Oc1ccc([N+](=O)[O-])cc1)c1ccc(Cl)c(S(=O)(=O)N2CCCCC2)c1,–,-10.5
Cc1cccc(N2CCN(C(=O)CCS(=O)(=O)c3ccc4c(c3)NC(=O)C(C)S4)CC2)c1C (stereo not drawn),–,9.12
CCc1ccc(C(=O)NC(=S)Nc2ccccc2N2CCOCC2)cc1,–,17
CCOc1cc(C2C(C(=O)OC(C)C)=C(C)NC3=C2C(=O)CCC3)cc([N+](=O)[O-])c1O (stereo not drawn),–,16.6
Cc1c(NC(=O)c2c([N+](=O)[O-])cnn2C)c(=O)n(-c2ccccc2)n1C,–,-19.3
O=C(NCc1ccc(F)cc1)C1CCN(C(=O)Nc2ccc(F)cc2)CC1,–,-3.5
Cc1ccc(-n2nc(C)c(C(=O)O)c2-n2cccc2)cc1,–,17.1
